Test results as given in PubChem BioAssay AID1578 (Sanford-Burnham Center for Chemical Genomics, 2009).
About 3,000 (1%) of roughly 290,000 compounds were called active. Shown is part of a subset that was picked to be rich in actives. A number with no mark means an inactive call. No stated cut-off is given here; in the data, active means inhibition mostly above about 36% (no sharp cut-off); inactive means mostly below about 34%.

Test: inhibition of NOD1-driven NF-kB reporter – cell-based, luminescence, uHTS, primary screen (AID 1578);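 further: HEK-293T reporter cells stimulated with the NOD1 agonist gamma-tri-DAP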
Settings: NOD1-driven NF-kB luciferase reporter cells, at 4 µM, stronger effect = higher value
O=C(CP(=O)(c1ccccc1)c1ccccc1)Nc1cccc(CP(=O)(c2ccccc2)c2ccccc2)c1 gave an inhibition of 7.2%. CN(C)S(=O)(=O)c1cccc(N=C2NN=C(c3ccccc3)CS2)c1 gave an inhibition of 26.1%. In the case of COc1ccc(C(=O)Nn2c(SCC(=O)NCC3CCCO3)nc3ccccc3c2=O)cc1 (stereo unspecified), the inhibition is reported as 64.6% (active). CC(=O)C1=C(C)NC(=O)NC1c1cccc([N+](=O)[O-])c1O (stereo unspecified) gave an inhibition of -9.2%. In the case of O=C(NC(=S)Nc1cccc2[nH]ncc12)c1ccccc1, the inhibition is reported as 68.4% (active). Work on Cn1ncc(Cl)c1C(=O)Nc1sc2c(c1C(N)=O)CCC2 yielded an inhibition of -24.6%. With Cc1ccc2occ(/C=N/NC(=O)c3ccccc3O)c(=O)c2c1 the inhibition was -14.7%. With Cc1ccc(C(=O)CSc2nc(-c3ccccc3)cc(=O)[nH]2)cc1 the inhibition was 64.8% (active). In the case of COCCNC(=O)COc1ccc(Oc2ccccc2)cc1, the inhibition is reported as -26.6%. CCn1c(=O)c(C(=O)Nc2ccsc2C(=O)OC)c(O)c2ccccc21 gave an inhibition of -28.8%. Work on Cc1cc(-c2ccc(C)c(S(=O)(=O)N3CCN(c4ccccn4)CC3)c2)on1 yielded an inhibition of -13%. In the case of O=C(CCl)Nc1cccc(Oc2ccccc2)c1, the inhibition is reported as 75.3% (active). Compound CCOC(=O)c1ccc(NC(=O)C2(c3ccccc3)CCCC2)cc1 has an inhibition of 14%. O=C1CSc2ccc(C(=O)N3CCN(c4ccccn4)CC3)cc2N1 showed an inhibition of 0.1%. CCC(NC(=O)c1ccccc1NC(=O)c1ccccc1)C(=O)NNC(=O)c1cccnc1 (stereo unspecified) showed an inhibition of -7.6%. O=C(Nc1nnc(C2CC2)s1)c1ccc(Cl)c(S(=O)(=O)N2CCc3ccccc3C2)c1 showed an inhibition of 59%. Work on COc1cccc(/C=C2\Sc3ccc(C(=O)NCc4cccnc4)cc3N(C)C2=O)c1 yielded an inhibition of 44.2%. Work on COc1ccc(C(=O)NC(CC(=O)O)c2cc([N+](=O)[O-])ccc2Cl)c(SC)c1 (stereo unspecified) yielded an inhibition of -14.4%. Compound CCc1ccccc1NC(=O)Nc1cccn(Cc2ccccc2F)c1=O has an inhibition of -23.3%. CCN1C=C(Cc2cccs2)C2=C(C1)C(c1cccs1)C(C#N)=C(N)O2 (stereo unspecified) showed an inhibition of 30.4%. For Cc1csc(=S)n1-c1ccccc1, the inhibition was 5.1%. Work on C=CCn1c(SCCCc2ccccc2)nc2c1c(=O)[nH]c(=O)n2C yielded an inhibition of -1.2%. With COC(=O)Nc1ccc2c(c1)N(C(=O)CCCl)c1ccccc1S2 the inhibition was 3.3%. Work on COc1ccc(OC)c(Nc2nc(NCc3ccco3)nc(N)c2[N+](=O)[O-])c1 yielded an inhibition of -6.4%. With N#Cc1sc(NCc2ccccc2)nc1Cl the inhibition was -19.1%. CCOC(=O)c1cc2c(nc1N)CCCC2 showed an inhibition of 1.3%. In the case of O=C(/C=C/c1ccccc1)Nc1sc2c(c1C(=O)O)CCC2, the inhibition is reported as -2.6%. In the case of CC(=O)N(CCc1ccccc1C)Cc1cc2ccc(C)cc2[nH]c1=O, the inhibition is reported as -1%. NC(=O)Nc1ccc(C(=O)OCC(=O)N(Cc2ccccc2)C2CCS(=O)(=O)C2)cc1 (stereo unspecified) showed an inhibition of -20.7%. Work on O=C(Nc1ccc(Cl)cc1)Nc1nnc(CSc2ccc(Cl)cc2)s1 yielded an inhibition of -8.9%. Compound Fc1ccc(-c2nc3nc4ccccc4nc3n2Cc2ccco2)cc1 has an inhibition of -13.7%. In the case of COc1ccc2nc(N/C(N)=N/C(=S)Nc3cccc(C)c3)nc(C)c2c1, the inhibition is reported as 51.4% (active). In the case of COc1ccc(CNCCC(c2ccc(OC(C)C)cc2)c2ccccc2OC)cc1OC (stereo unspecified), the inhibition is reported as -0.9%. With C=CCn1c(Sc2nnc(C)s2)nc2c1c(=O)[nH]c(=O)n2C the inhibition was -4.6%. Compound C=CCn1cnc2c(nnn2-c2ccc(C)c(C)c2)c1=O has an inhibition of -34.3%. Compound CC1=CC(C)(C)Nc2ccc(OC(=O)CN3C(=O)c4ccccc4C3=O)cc21 has an inhibition of 21.8%. With COc1ccc(/C=N/c2nc3ccccc3n2C)cc1OC the inhibition was -12.1%. Cc1cccc2c1CC(C)(C)N=C2C1=C(O)CCCC1=O gave an inhibition of -19.9%. For O=C(CSc1ccc2c(c1)OCCO2)Nc1ccc(N2CCOCC2)cc1, the inhibition was -37.2%. For N#Cc1c(C(F)(F)F)cc(-c2ccc(Cl)cc2)[nH]c1=O, the inhibition was 54.2% (active). In the case of CCOc1ccc2c(c1)C(C)=CC(C)(C)N2S(=O)(=O)c1ccc(NC(C)=O)cc1, the inhibition is reported as 74.1% (active). For O=C(Nc1ccc(Cl)cc1)Nc1nnc(-c2ccncc2)s1, the inhibition was 67.3%. CC1(C)CN(c2cccc(Br)c2)C1=O gave an inhibition of -15.6%. Compound COc1ccc(/C=N/Nc2nncn2N)cc1Br has an inhibition of -19.1%. For O=c1c2c(nc3cc(-c4ccccc4)[nH]n13)CCC2, the inhibition was -31.8%. Compound O=C(Nc1cccc(-c2cnc3ccccc3n2)c1)c1ccccc1 has an inhibition of -0.8%. With Cc1cccc2nc(CSc3ncccc3C(=O)O)cn12 the inhibition was -32.8%. Compound O=C1c2ccccc2C2=Nc3ccccc3SC(c3cccc(F)c3)C12 (stereo unspecified) has an inhibition of 49.7%. Work on COc1ccc(NC(=O)C(Cl)=C(Cl)Cl)cn1 yielded an inhibition of 30.7%. C=CCNC(=O)/C(C#N)=C/c1ccc(OS(=O)(=O)c2ccc(C)cc2)c(OC)c1 gave an inhibition of 10%. With Cc1ccc(C(=O)NC(=S)N2CCN(c3cc(C)ccc3C)CC2)cc1 the inhibition was 55.1% (active). Compound COc1ccc2cc(C#N)c(Cl)nc2c1 has an inhibition of -29.7%. Compound Cc1cccc(C(=O)NC(=O)Nc2c(C)cc(C)nc2C)c1 has an inhibition of -46.9%. Work on COc1ccc(CCNC(=O)CSc2ccc(-c3ccco3)nn2)cc1OC yielded an inhibition of -15.4%. With CN(C)CCNC(=O)/C(=C/c1ccc(-c2cccc([N+](=O)[O-])c2)o1)NC(=O)c1ccccc1 the inhibition was 4.2%. In the case of COc1ccc(CNC(=O)C(c2ccc(C)o2)N(Cc2cccs2)C(=O)Cc2cccs2)cc1 (stereo unspecified), the inhibition is reported as 68.3% (active). Work on CCNc1nc(NCC)n2c(SCC(=O)Nc3ccccc3[N+](=O)[O-])nnc2n1 yielded an inhibition of -16.6%. Work on CCCCC(O)(CCCC)C(=O)NN(C(=O)CCl)c1ccccc1 yielded an inhibition of 8.2%. COc1ccc(OC)c(NC(=O)Cc2c(C(=O)O)n(C)c3ccccc23)c1 gave an inhibition of -25.2%. O=C(COC(=O)c1ccco1)NC1CCCC1 showed an inhibition of -23.8%. Compound CCOc1ccccc1C(=O)N(Cc1sccc1C)C1CCS(=O)(=O)C1 (stereo unspecified) has an inhibition of -17.4%. O=C1CCc2cc(S(=O)(=O)N3CCN(c4cccc(C(F)(F)F)c4)CC3)ccc2N1 gave an inhibition of -6.5%. COc1cc(/C=N\NC(=O)c2ccc(-c3ccccc3)cc2)ccc1OCC(N)=O showed an inhibition of -24.5%. CCOc1ccc(NC(=O)CSc2nnc(N)s2)c([N+](=O)[O-])c1 gave an inhibition of -24.6%. O=C(Nc1ccc(NC(=O)c2ccc(Cl)c(S(=O)(=O)N3CCOCC3)c2)cc1)c1ccccc1 showed an inhibition of -18.3%. With CN(c1cc(=O)n2ccccc2n1)C1CCCCC1 the inhibition was -27.9%. Compound COc1ccc(CN2CCN(Cc3c[nH]c4ccccc34)CC2CCO)cc1C (stereo unspecified) has an inhibition of -1.8%. Compound COc1ccc(-c2cc(CNC(=O)CCl)on2)cc1 has an inhibition of 54.5%. O=C(C1=NN[C@@H]2C(=O)N(c3ccccc3C(F)(F)F)C(=O)[C@H]12)c1cnccn1 showed an inhibition of -13.1%. Compound CCCCC(=O)Nc1cc(NC(=O)CC)ccc1Cl has an inhibition of -13.8%. For Cc1ccc(-c2nc(CN3CCCC(C(=O)N4CCOCC4)C3)c(C)o2)cc1 (stereo unspecified), the inhibition was -23.5%. For O=C(O)c1cccc(-c2nc3ccccc3[nH]2)c1, the inhibition was 61.9% (active). With Cc1c(Cc2ccccc2)c(=O)n2c([nH]c3ccccc32)c1C#N the inhibition was 90.3% (active). Work on COc1ccccc1NC(=O)CCCN1C(=O)C(c2ccccc2)Oc2cccnc21 (stereo unspecified) yielded an inhibition of -2.8%. In the case of Cc1nn(CC(=O)NCC(C)c2ccccc2)c(=O)c2cccn12 (stereo unspecified), the inhibition is reported as -28.8%. Compound COc1ccc(OCCC(=O)OCC(=O)NC(=O)NC(C)(C)C)cc1 has an inhibition of 7%. For CC(C)(C)c1ccc(-c2cn(-c3ccc(Br)cc3)c3[n+]2CCCS3)cc1, the inhibition was 57.2% (active). CC1CN(Cc2nc3c(c(=O)[nH]c(=O)n3C)n2CCN2CCOCC2)CC(C)O1 (stereo unspecified) showed an inhibition of 7.3%. In the case of CN(CCCCCCCCC(=O)/C=N/O)Cc1ccccc1, the inhibition is reported as -3.1%. Cc1ccc(C(=O)CSc2nc(C)cc(=O)[nH]2)cc1 showed an inhibition of -3.4%. Cc1cccc(NC(=O)CSC2=NN3CCCC(=O)N=C3S2)c1C showed an inhibition of 7.2%. Compound COc1ccc(N(Cc2ccccc2)C(=O)CSc2nnc(Cn3nnc4ccccc43)o2)cc1 has an inhibition of -12.4%. In the case of CCOc1ncccc1C(=O)Nc1cc(S(=O)(=O)N2CCOCC2)ccc1N1CCCC1, the inhibition is reported as 0.1%. Compound O=C(N/N=C/c1ccc([N+](=O)[O-])o1)c1cc2c(ccc3ccccc32)o1 has an inhibition of 41.1%. With COc1ccc2[nH]c(=O)c(CN(Cc3cccnc3)C(=S)NCC3CCCO3)cc2c1 (stereo unspecified) the inhibition was -30.3%. COc1ccc(C(=O)N/C(=C\c2ccccc2)C(=O)Nc2ccc(C(=O)O)cc2)cc1 gave an inhibition of 0.4%. For CN1c2ccsc2/C(=N/Nc2ccccc2)CS1(=O)=O, the inhibition was -41.3%. With COc1ccc(CCNC(=O)C2CC(=O)N(C3CCCCCCC3)C2)cc1OC (stereo unspecified) the inhibition was -23.8%. Compound O=Cc1[nH]c2ccccc2c1N(C(=O)CCl)c1ccc([N+](=O)[O-])cc1 has an inhibition of 19.2%. Compound Cc1ccc(NCC(=O)N/N=C/c2cc3ccccc3nc2Cl)cc1 has an inhibition of -21.8%. For Cc1ccccc1-n1nc2c(c1NC(=O)C(C)C)CS(=O)(=O)C2, the inhibition was -6.5%. In the case of Cc1ccc(S(=O)(=O)NC(C)(C)CSc2ncccn2)cc1, the inhibition is reported as -3.5%. Compound c1ccc(-c2ccccn2)nc1 has an inhibition of -28.9%. Work on O=C(O)CCn1cc(/C=C/C(=O)c2ccc(Cl)cc2)c(-c2ccc(Br)cc2)n1 yielded an inhibition of 52.9%. In the case of Cc1ccc(CNc2nc(N)c([N+](=O)[O-])c(NCc3ccccc3)n2)cc1, the inhibition is reported as 0.5%. Compound NS(=O)(=O)c1ccc(CNC(=S)NCc2ccc(F)cc2)cc1 has an inhibition of 14.6%. With CN1CCN(c2ccc(NC(=O)c3ccco3)cc2Cl)CC1 the inhibition was -46.7%. CCN(CC)C(=O)CSC(Nc1ccc(F)cc1)=C(C#N)C#N showed an inhibition of 4.2%. With c1csc(-c2nnc(N3CCOCC3)c3ccccc23)c1 the inhibition was 2.4%. CCc1ccc(NC(=S)N2CCN(S(=O)(=O)c3ccccc3)CC2)cc1 showed an inhibition of -13.5%. In the case of N#CCCN(C(=O)COc1ccc(Cl)cc1Cl)c1ccccc1, the inhibition is reported as -24.1%.
